20 compounds from PubChem BioAssay can be followed below.

Test [1] in a line: antimalarial activity against Dd2 strain (AID 2302;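 active means growth inhibition above 50% at the single 2 µM test dose, taken to imply half-maximal potency below 2 µM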;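 further: 0% = DMSO untreated growth and 100% = chloroquine plus artemisinin killed control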). Conditions: P. falciparum Dd2 in RBCs, LDH growth readout, 72 h; at 2 µM; hits give high values.
A short description of test [2]: HepG2 cytotoxicity, primary screen, cytotoxicity control for P. falciparum antimalarial project, cell-based, ATP luminescence (AID 2303;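 active means inhibition above 50%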;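 further: 0% = DMSO wells and 100% = digitonin-killed cells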). The following applies: HepG2 viability, 24-48 h, at 10 µM, hits give high values.
Test [3] addresses L-lactate dehydrogenase (Plasmodium falciparum (isolate CDC / Honduras)) (UniProt Q27743). Description: PfLDH activity inhibition – cell lysate, 3D7 strain, counter-screen for P. falciparum growth inhibition project (AID 2304).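 Further: 0% = vehicle and 100% = reference inhibitor.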 Conditions: P. falciparum 3D7 crude extract, LDH APAD/NBT absorbance; at 2 µM; hits give high values. (A counterscreen serves to expose hits that act by an unwanted route or on another target.)

Test [4] in a line: inhibition of 3D7 malaria parasite growth – strain 3D7 (AID 2306).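 Further: 0% = DMSO wells and 100% = chloroquine plus artemisinin control wells.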 Conditions: P. falciparum 3D7 erythrocytic growth, LDH absorbance, 72 h; at 2 µM; hits give high values.
The target of test [5] is Calcium-dependent protein kinase 1 (Plasmodium falciparum (isolate 3D7)) (UniProt P62344). Description: PfCDPK1 kinase inhibitors, biochemical, TCAMS library (AID 1159585; cut-off not given, nearly all actives have IC50 up to about 0.98 µM;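 further: inhibitors leave more ATP so luminescence rises with inhibition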). Conditions: recombinant PfCDPK1, Kinase-Glo ATP depletion luminescence.
Calcium-dependent protein kinase 1 (Plasmodium falciparum (isolate 3D7)), sequence (P62344 whole entry, looked up): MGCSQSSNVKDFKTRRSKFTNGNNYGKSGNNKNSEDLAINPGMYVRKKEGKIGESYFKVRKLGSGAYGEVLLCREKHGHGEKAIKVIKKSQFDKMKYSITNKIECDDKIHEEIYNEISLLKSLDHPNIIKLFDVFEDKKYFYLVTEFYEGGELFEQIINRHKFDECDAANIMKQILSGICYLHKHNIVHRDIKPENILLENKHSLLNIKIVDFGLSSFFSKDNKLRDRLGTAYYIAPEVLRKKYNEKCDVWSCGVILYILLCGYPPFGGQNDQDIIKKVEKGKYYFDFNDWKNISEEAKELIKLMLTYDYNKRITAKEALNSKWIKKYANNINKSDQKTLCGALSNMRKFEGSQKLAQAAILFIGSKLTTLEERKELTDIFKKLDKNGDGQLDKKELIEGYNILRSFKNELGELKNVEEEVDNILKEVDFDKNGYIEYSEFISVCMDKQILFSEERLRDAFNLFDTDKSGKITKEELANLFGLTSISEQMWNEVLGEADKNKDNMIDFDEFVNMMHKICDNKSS
In test [6] the target is Plasmodium falciparum protein kinase 6 (PK6, PF3D7_1337100) (UniProt Q8IDW1). The test can be described thus: PfPK6 kinase inhibitors, biochemical, TCAMS library (AID 1159586). The following applies: recombinant PfPK6, Kinase-Glo ATP depletion luminescence. For orientation: Kinase-Glo measures the ATP left after a reaction by luminescence.
Plasmodium falciparum protein kinase 6 (PK6, PF3D7_1337100), sequence (Q8IDW1 1-305): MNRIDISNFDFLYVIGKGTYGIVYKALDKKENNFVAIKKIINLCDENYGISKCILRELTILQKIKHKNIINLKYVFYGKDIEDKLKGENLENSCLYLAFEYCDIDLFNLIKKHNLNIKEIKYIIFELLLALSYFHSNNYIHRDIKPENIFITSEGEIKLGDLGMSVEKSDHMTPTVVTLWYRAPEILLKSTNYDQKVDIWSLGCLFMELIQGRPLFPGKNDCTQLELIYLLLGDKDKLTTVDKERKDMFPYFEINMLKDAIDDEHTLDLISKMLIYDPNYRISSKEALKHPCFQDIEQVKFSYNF
The target of test [7] is Protein kinase 7 (PK7), Plasmodium falciparum 3D7 (PF3D7_0213400) (UniProt Q7YTF7). The test can be described thus: inhibition of Plasmodium PK7 catalytic activity – biochemical, TCAMS antimalarial set, Kinase-Glo luminescence (AID 1159587). The following applies: recombinant PfPK7, Kinase-Glo ATP depletion luminescence.
Protein kinase 7 (PK7), Plasmodium falciparum 3D7 (PF3D7_0213400), sequence (Q7YTF7 1-343): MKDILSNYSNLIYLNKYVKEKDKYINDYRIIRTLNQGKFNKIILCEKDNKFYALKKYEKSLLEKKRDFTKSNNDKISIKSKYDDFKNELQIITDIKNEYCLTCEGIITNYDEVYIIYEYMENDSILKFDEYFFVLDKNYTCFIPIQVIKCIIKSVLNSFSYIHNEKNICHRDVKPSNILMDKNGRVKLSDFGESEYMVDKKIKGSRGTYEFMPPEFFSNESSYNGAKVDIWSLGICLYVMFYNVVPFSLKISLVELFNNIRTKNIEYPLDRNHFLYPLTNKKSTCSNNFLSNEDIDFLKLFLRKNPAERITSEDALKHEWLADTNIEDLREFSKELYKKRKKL
Test [8] deals with Calcium-dependent protein kinase 4 (Plasmodium falciparum (isolate 3D7)) (UniProt Q8IBS5). Description: PfCDPK4 kinase inhibitors, biochemical, TCAMS library (AID 1159588; cut-off not given, nearly all actives have IC50 up to about 0.91 µM). Conditions: recombinant PfCDPK4, Kinase-Glo ATP depletion luminescence.
Calcium-dependent protein kinase 4 (Plasmodium falciparum (isolate 3D7)), sequence (Q8IBS5 whole entry, looked up): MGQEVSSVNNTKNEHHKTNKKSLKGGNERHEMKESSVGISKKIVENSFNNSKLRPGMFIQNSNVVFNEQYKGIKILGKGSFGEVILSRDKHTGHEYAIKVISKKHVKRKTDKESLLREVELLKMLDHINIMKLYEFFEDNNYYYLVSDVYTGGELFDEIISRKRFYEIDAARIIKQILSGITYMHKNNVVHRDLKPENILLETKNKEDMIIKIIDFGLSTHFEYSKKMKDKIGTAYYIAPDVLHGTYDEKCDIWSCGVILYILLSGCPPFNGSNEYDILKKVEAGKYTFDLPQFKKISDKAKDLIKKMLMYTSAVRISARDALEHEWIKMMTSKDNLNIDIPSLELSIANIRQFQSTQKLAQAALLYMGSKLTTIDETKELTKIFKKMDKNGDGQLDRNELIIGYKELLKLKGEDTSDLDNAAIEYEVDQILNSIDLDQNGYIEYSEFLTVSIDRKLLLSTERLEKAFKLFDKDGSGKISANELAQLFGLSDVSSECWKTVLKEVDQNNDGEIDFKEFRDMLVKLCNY

SMILES strings stand for the structures. A number with no mark means an inactive call. For some of these results: Results with a measured potency or affinity are listed apart. Active and inactive are the calls of the source. Unless noted, how the calls were made is not given here.

L-lactate dehydrogenase (Plasmodium falciparum (isolate CDC / Honduras)), sequence (Q27743 whole entry, looked up): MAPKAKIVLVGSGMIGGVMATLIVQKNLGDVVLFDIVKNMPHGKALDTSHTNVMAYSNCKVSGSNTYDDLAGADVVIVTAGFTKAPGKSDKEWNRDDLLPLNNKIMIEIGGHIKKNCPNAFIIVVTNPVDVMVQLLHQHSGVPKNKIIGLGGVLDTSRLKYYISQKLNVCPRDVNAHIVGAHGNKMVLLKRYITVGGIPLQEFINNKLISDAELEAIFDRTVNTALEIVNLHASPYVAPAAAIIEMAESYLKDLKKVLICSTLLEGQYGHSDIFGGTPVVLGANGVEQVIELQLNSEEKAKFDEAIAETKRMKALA

Regarding `O=C(NC1CC1)c1cnc(N2CCC(Cc3ccccc3)CC2)c(Cl)c1`, the growth inhibition in test [1] and in test [4] was 96% (active) throughout. In addition, the results for the inhibition in test [2] and in test [3] were 10% and -2%, respectively. The outcome in test [5], in test [6], in test [7] and in test [8] was inactive.

On to `Cc1cccc2[nH]c(-c3cccc(-c4ccc(NC(=O)c5cnn6cccnc56)cc4)c3)nc12`, for which the growth inhibition was 73% (active) in test [1] and 101% (active) in test [4]. Moreover, the inhibition – broadly, the relative decrease from the control value, in per cent – is 99% (active) in test [2] and -1% in test [3]. Also, the outcome in test [5], in test [6], in test [7] and in test [8] was inactive.

`COc1ccc2nc(C)cc(NN=Cc3ccc([N+](=O)[O-])cc3)c2c1`: the growth inhibition is 70% (active) in test [1] and 103% (active) in test [4]. In addition, the values for the inhibition in test [2] and in test [3] were -3% and -5%, respectively. Moreover, the outcome in test [5], in test [6], in test [7] and in test [8] was inactive.

Regarding `O=C(N[C@H]1CCN(Cc2ccc(OCCN3CCCC3)c(Cl)c2)C1)c1ccc(Cl)c(Cl)c1`, the growth inhibition was 46% in test [1] and 101% (active) in test [4]. The inhibition was 68% (active) in test [2] and -1% in test [3]. The outcome in test [5], in test [6], in test [7] and in test [8] was inactive.

Consider `c1ccc(CNCCn2c(-c3ccc4c(c3)CCO4)nc3c(N4CCCC4)cccc32)cc1`, for which the results for the growth inhibition in test [1] and in test [4] were 85% (active) and 82% (active), respectively. Besides, the inhibition was 9% in test [2] and -4% in test [3]. The result in test [5], in test [6], in test [7] and in test [8] was inactive.

For the compound `COc1ccc2c(c1)ncn2-c1cc(OCc2ccncc2Br)c(C(N)=O)s1`, the growth inhibition is 50% (active) in test [1] and 95% (active) in test [4]. In addition, the inhibition in test [2] was 14%; in test [3] it was -2%. Further, the result in test [5], in test [6], in test [7] and in test [8] was inactive.

With `CS(=O)(=O)Nc1ccc(-c2ccc3ccnc(N)c3c2)cc1`, the growth inhibition in test [1] is 75% (active); in test [4] it was 85% (active). The values for the inhibition in test [2] and in test [3] were 31% and -3%, respectively. For the same compound, the result in test [5], in test [6], in test [7] and in test [8] was inactive.

As for `O=C(/C=C/c1ccc(Cl)cc1)NCCCCCN1CCC(c2c[nH]c3ccccc23)CC1`, the values for the growth inhibition in test [1] and in test [4] were 15% and 99% (active), respectively. Further, the inhibition in test [2] was 42%; in test [3], 7%. The result in test [5], in test [6], in test [7] and in test [8] was inactive.

Regarding `COc1cc(NC(=O)c2cccs2)c(OC)cc1NC(=O)Nc1cccc(Cl)c1`, the values for the growth inhibition in test [1] and in test [4] were 10% and 83% (active), respectively. In addition, the values for the inhibition in test [2] and in test [3] were 5% and -3%, respectively. Moreover, the outcome in test [5], in test [6], in test [7] and in test [8] was inactive.

Turning to `CNC(=O)C(NC(=O)c1ccccc1C(=O)OC)c1ccccc1` (stereo not given), the growth inhibition in test [1] was 2%; in test [4], 96% (active). For the same compound, the inhibition in test [2] was 4%; in test [3] it was 3%. Also, the result in test [5], in test [6], in test [7] and in test [8] was inactive.

`FC(F)(F)c1ccc2nc(-c3ccc(-c4ccc(CN5CCN(c6cnccn6)CC5)cc4)cc3)[nH]c2c1`: the values for the growth inhibition in test [1] and in test [4] were 50% (active) and 99% (active), respectively. The inhibition in test [2] is 21%; in test [3], -7%. Besides, the result in test [5], in test [6], in test [7] and in test [8] was inactive.

Consider `NCC1CCCN1Cc1ccc(-c2ccc(-c3nc4ccc(C(F)(F)F)cc4[nH]3)cc2)cc1` (stereo not given), for which the results for the growth inhibition in test [1] and in test [4] were 98% (active) and 101% (active), respectively. The inhibition in test [2] is 35%; in test [3], 3%. For the same compound, the outcome in test [5], in test [6], in test [7] and in test [8] was inactive.

Regarding `COc1ccc(C(=O)COc2cccc(/C=C/C(=O)O)c2)cc1OC`, the figures for the growth inhibition in test [1] and in test [4] were 28% and 84% (active), respectively. In addition, the inhibition in test [2] is 44%; in test [3] it was 3%. Besides, the outcome in test [5], in test [6], in test [7] and in test [8] was inactive.

For `NC(N)=Nc1nc(CCCCCCCCc2csc(N=C(N)N)n2)cs1`, the growth inhibition in test [1] was 28%; in test [4] it was 100% (active). Further, the inhibition in test [2] is 27%; in test [3], 0%. The result in test [5], in test [6], in test [7] and in test [8] was inactive.

Turning to `C[C@@H](C(N)=O)N1CCCCC1c1ccc(OCc2cccc(F)c2)cc1` (stereo not given in full), the figures for the growth inhibition in test [1] and in test [4] were 96% (active) and 84% (active), respectively. For the same compound, the inhibition in test [2] was 79% (active); in test [3], 9%. Further, the outcome in test [5], in test [6], in test [7] and in test [8] was inactive.

On to `Oc1cc(Nc2ccnc3cc(-c4ccc(CN5CCCCC5)o4)ccc23)c(Cl)cc1F`, for which the growth inhibition was 81% (active) in test [1] and 101% (active) in test [4]. In addition, the figures for the inhibition in test [2] and in test [3] were 30% and 5%, respectively. The result in test [5], in test [6], in test [7] and in test [8] was inactive.

On to `COc1cc(C)c(NC(=O)c2cccc3c(=O)c(C)c(-c4ccccc4)oc23)cc1OC`, for which the growth inhibition is 32% in test [1] and 86% (active) in test [4]. Moreover, the inhibition in test [2] is 96% (active); in test [3] it was 2%. Besides, the outcome in test [5], in test [6], in test [7] and in test [8] was inactive.

In the case of `CC1(C)CCNc2cc(NC(=O)c3ccc(-c4ncccc4C(F)(F)F)cc3)ccc21`, the growth inhibition in test [1] was 86% (active); in test [4] it was 97% (active). For the same compound, the inhibition in test [2] is 7%; in test [3] it was -3%. Moreover, the outcome in test [5], in test [6], in test [7] and in test [8] was inactive.

Consider `Nc1c2ccccc2nc2cc(Cl)ccc12`, for which the growth inhibition in test [1] is 86% (active); in test [4], 103% (active). In addition, the inhibition in test [2] is 24%; in test [3] it was -3%. The result in test [5], in test [6], in test [7] and in test [8] was inactive.

Take `O=C(NCCN1CCN(S(=O)(=O)c2ccc(OC3CCNCC3)c(Br)c2)CC1)c1ccc(Cl)c(Cl)c1`: the results for the growth inhibition in test [1] and in test [4] were -3% and 89% (active), respectively. Moreover, the inhibition in test [2] is 1%; in test [3], -3%. Besides, the outcome in test [5], in test [6], in test [7] and in test [8] was inactive.
